{"source": "the supplement of paper PMC10127200", "note": "Structures can show the parent of a compound that is named as a salt."}
{"tested_on": "FB", "assay": "Euclidean distance of Cell Painting phenotypic profile (signed KS, 77 features) to DMSO centroid (dimensionless distance); 5 or 10 uM (library dependent); higher = stronger phenotypic change vs DMSO (phenoactivity)", "conditions": "48 h", "in_short": "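Harmony extracted 77 features from 20X confocal images (9 fields/well) of stained cells, scoring each as a signed Kolmogorov-Smirnov statistic against same-plate vehicle wells. The cells, five cancer lines and a healthy fibroblast line, had received library compounds for 48 h at 10 or 5 uM depending on library, with 0.1% DMSO final. Phenoactivity is the Euclidean distance from each plate-position-corrected, correlation-weighted, top-dose replicate-averaged profile to the median vehicle profile.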"}
{"compound": "O=C(O)c1cc(/N=N/c2ccc(S(=O)(=O)Nc3ccccn3)cc2)ccc1O", "note": "[Sulfasalazine]", "Euclidean distance": 1.14}
{"compound": "CO[C@H]1C[C@H](O[C@@H]2/C(C)=C/C[C@@H]3C[C@@H](C[C@]4(CC[C@H](C)[C@@H](C5CCCCC5)O4)O3)OC(=O)[C@@H]3C=C(C)/C(=N/O)[C@H]4OC/C(=C\\C=C\\[C@@H]2C)[C@]43O)O[C@@H](C)[C@@H]1O", "note": "[Selamectin]", "Euclidean distance": 1.24}
{"compound": "Cc1cc(C(C)Nc2ccccc2)c2nc(N3CCOCC3)cc(=O)n2c1", "note": "(stereo not drawn)", "Euclidean distance": 1.62}
{"compound": "CC(C)N1CCN(Cc2cnc(-c3cc(-c4cccc5[nH]ccc45)cc4[nH]ncc34)o2)CC1", "Euclidean distance": 3.33}
{"compound": "COc1ccc(C2=N[C@@H](c3ccc(Cl)cc3)[C@@H](c3ccc(Cl)cc3)N2C(=O)N2CCNC(=O)C2)c(OC(C)C)c1", "note": "[Nutlin-3]", "Euclidean distance": 2.68}
{"compound": "CN(C)c1ccc(O)c2c1C[C@H]1C[C@H]3[C@H](N(C)C)C(O)=C(C(N)=O)C(=O)[C@@]3(O)C(O)=C1C2=O", "note": "[Minocycline HCl]", "Euclidean distance": 1.33}
{"compound": "Oc1cccc(O)c1", "note": "[Resorcinol]", "Euclidean distance": 1.24}
{"compound": "CCOC(=O)[C@H](CCc1ccccc1)N[C@@H](C)C(=O)N1[C@H](C(=O)O)C[C@H]2CCCC[C@@H]21", "note": "[Trandolapril]", "Euclidean distance": 0.819}
{"compound": "C=CC(=O)Nc1cc(Nc2nccc(-c3cn(C)c4ccccc34)n2)c(OC)cc1N(C)CCN(C)C", "note": "[Osimertinib (AZD9291)]", "Euclidean distance": 5.35}
{"compound": "Cc1ccc(CNc2ncnc3ccc(-c4ccc(CO)o4)cc23)o1", "Euclidean distance": 1.25}
{"compound": "O=C(O)CC[C@H]1CC[C@@](c2cc(F)ccc2F)(S(=O)(=O)c2ccc(Cl)cc2)CC1", "Euclidean distance": 1.8}
{"compound": "O=c1[nH]cc(F)c(=O)[nH]1", "note": "[Fluorouracil (5-Fluoracil. 5-FU)]", "Euclidean distance": 2.37}
{"compound": "C[N+]1(C)[C@@H]2C[C@@H](OC(=O)C(O)(c3cccs3)c3cccs3)C[C@H]1[C@@H]1O[C@@H]12", "note": "[Tiotropium Bromide hydrate]", "Euclidean distance": 1.02}
{"compound": "Cc1onc(-c2c(F)cccc2Cl)c1C(=O)N[C@@H]1C(=O)N2[C@@H]1SC(C)(C)[C@@H]2C(=O)O", "note": "[Flucloxacillin sodium]", "Euclidean distance": 1.12}
{"compound": "Cc1csc(-c2nnc(Nc3ccc(Oc4ncccc4-c4ccnc(N)n4)cc3)c3ccccc23)c1", "Euclidean distance": 2.44}
{"compound": "COc1cc2c(cc1OC)[C@H]1C[C@@H](OC(=O)[C@@H](N)C(C)C)[C@H](CC(C)C)CN1CC2", "note": "[Valbenazine tosylate]", "Euclidean distance": 0.778}
{"compound": "FC(F)c1nc2ccccc2n1-c1nc(N2CCOCC2)nc(N2CCOCC2)n1", "Euclidean distance": 2.87}
{"compound": "COc1ccc(-c2ccc3cc(C(=O)O)ccc3c2)cc1C12CC3CC(CC(C3)C1)C2", "note": "[Adapalene]", "Euclidean distance": 2.18}
{"compound": "COc1cc2ncnc(Nc3cccc(Cl)c3F)c2cc1OC(=O)N1CCN(C)C[C@H]1C", "Euclidean distance": 1.4}
{"compound": "Nc1ccc(S(=O)(=O)Nc2ncccn2)cc1", "note": "[Sodium sulfadiazine]", "Euclidean distance": 1.52}
{"compound": "CC(C)COCC(CN(Cc1ccccc1)c1ccccc1)N1CCCC1", "note": "(stereo not drawn) [Bepridil hydrochloride]", "Euclidean distance": 1.65}
{"compound": "Oc1nc(-c2ccc(C(F)(F)F)cc2)nc2c1CSCC2", "Euclidean distance": 0.913}
{"compound": "CCn1cc(C(=O)O)c(=O)c2cc(F)c(N3CCN(C)CC3)cc21", "note": "[Pefloxacin Mesylate]", "Euclidean distance": 1.04}
{"compound": "COc1ccc2[nH]cc(CCNC(C)=O)c2c1", "note": "[Melatonin]", "Euclidean distance": 0.749}
{"compound": "Cc1ccc(C(=O)Nc2ccc(CN3CCN(C)CC3)c(C(F)(F)F)c2)cc1C#Cc1cnc2cccnn12", "Euclidean distance": 1.08}
{"compound": "CNC(=O)c1cc(Oc2ccc(NC(=O)Nc3ccc(Cl)c(C(F)(F)F)c3)cc2)ccn1", "note": "[Sorafenib]", "Euclidean distance": 1.78}
{"compound": "O=C(CCCCCN1C(=O)c2cccc3cccc(c23)C1=O)NO", "note": "[Scriptaid]", "Euclidean distance": 3.75}
{"compound": "CCCNS(=O)(=O)Nc1ncnc(OCCOc2ncc(Br)cn2)c1-c1ccc(Br)cc1", "note": "[Macitentan]", "Euclidean distance": 0.878}
{"compound": "CCC1=C[C@@H]2CN(C1)Cc1c([nH]c3ccccc13)[C@@](C(=O)OC)(c1cc3c(cc1OC)N(C)[C@H]1[C@@](O)(C(=O)OC)[C@H](OC(C)=O)[C@]4(CC)C=CCN5CC[C@]31[C@@H]54)C2", "note": "[Vinorelbine Tartrate]", "Euclidean distance": 3.46}
{"compound": "O=C(NC1CCOCC1)c1ccc(-c2cc(-c3c[nH]nc3-c3ccccn3)ccn2)cc1", "Euclidean distance": 1.3}
{"compound": "CC(C)c1ccc(NC(=O)Cn2cnc3c2c(=O)n(C)c(=O)n3C)cc1", "Euclidean distance": 0.919}
{"compound": "COc1ccccc1S(=O)(=O)Nc1ccc2c(c1)CN(C)C(=O)N2", "Euclidean distance": 2.84}
{"compound": "O=C(O)COCCN1CCN(C(c2ccccc2)c2ccc(Cl)cc2)CC1", "note": "(stereo not drawn) [Cetirizine DiHCl]", "Euclidean distance": 1.32}
